# Rows were chosen to be rich in hits. Some 6.8% of all compounds tested hit in one or more screens of this group.
# T cruzi growth-1 – inhibitors of T. cruzi proliferation; T. cruzi beta-gal in NIH3T3, GalScreen luminescence, 90 h; inhibition, % at 8.34 µM; 77,000 compounds, 5.9% hits;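 active = mean inhibition above about 93%, with at least 55% of replicates each passing it, limit read from the data, passing the limit was not always enough; inconclusive = only one of those two conditions holds; inactive = neither condition holds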
# Pf Dd2 inh – inhibitors of Plasmodium falciparum Dd2 growth; activity change, % at 10 µM; 94,000 compounds, 2.3% hits; P. falciparum Dd2 growth, SYBR Green, 72 h; stronger effect = lower value; in the data active = activity change below about -80%; inconclusive = no clear call, values can overlap the other calls
# C diff HTS – inhibitors of Clostridium difficile growth | growth activity, negative = inhibition, % at 16 µg/mL (by protocol) | AID 1259249 | 86,000 compounds, 0.25% hits | Clostridium difficile clinical isolate growth, OD600, 24 h; stronger effect = lower value;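 active = mean growth activity at or below -80% and every replicate also at or below -80%; inconclusive = mean at or below -80% but some replicate above -80%; inactive = mean growth activity above -80%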;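 also: 0% = DMSO wells and -100% = levofloxacin 16 µg/mL wells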
# T cruzi growth-2 – blocks T. cruzi growth in NIH3T3 host cells. shares compounds with T cruzi growth-1. T. cruzi beta-gal in NIH3T3, GalScreen luminescence, 90 h. inhibition, % at 8.35 µM. 5,600 compounds, 72% hits. AID 651739;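 active = mean replicate inhibition above about 95% and at least 55% of replicates individually reaching it, limit read from the data; inconclusive = only one of the two criteria is met; inactive = neither criterion is met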
# T cruzi growth-3 – inhibitors of T. cruzi proliferation. 5,600 compounds, 21% hits. inhibition, % at 2.09 µM. shares compounds with T cruzi growth-1. T. cruzi beta-gal in NIH3T3, GalScreen luminescence, 90 h;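 active = mean inhibition above about 95%, with at least 55% of replicates also reaching it, limit read from the data; inconclusive = meets just one of the two conditions; inactive = meets neither condition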;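 also: plate controls were neutral control median for no effect and positive control median for full effect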
# 3T3 cytotox – cytotoxicity in mouse NIH/3T3 fibroblasts. shares compounds with T cruzi growth-1. AID 651742. cytotoxicity (signal decrease), % at 8.35 µM. NIH/3T3 viability, CellTiter-Glo ATP luminescence, 90 h. 5,600 compounds, 14% hits;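 active = mean signal decrease across replicates above about 35% based on untreated-well scatter, with enough replicates individually passing, limit read from the data; inconclusive = no rule stated though some were filed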;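 also: 0% = median of neutral control wells and 100% = median of positive control wells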
# NIH3T3 tox 2 – kills mouse NIH/3T3 fibroblasts; shares compounds with T cruzi growth-1; NIH/3T3 viability, CellTiter-Glo ATP luminescence, 90 h; inhibition, % at 24.9 µM; 5,600 compounds, 56% hits; AID 651744;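 active = mean loss of cell viability signal at or above a set limit, and enough replicates individually reaching it; inconclusive = meets only the mean limit or only the replicate share; inactive = meets neither condition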;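 also: 0% = median of neutral control wells and 100% = median of positive control wells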
# The depositor's hits bear a star; ? = inconclusive; · = no result shown.
SMILES,T cruzi growth-1,Pf Dd2 inh,C diff HTS,T cruzi growth-2,T cruzi growth-3,3T3 cytotox,NIH3T3 tox 2
COc1cccc(-c2ccc([C@H]3[C@@H](C#N)N(C(=O)c4ccccn4)[C@@H]3CO)cc2)c1,80.7,-22.6,-0.7,·,·,·,·
CC(C)NC(=O)N1CCCCN2[C@H](C1)[C@@H](c1ccc(Br)cc1)[C@@H]2CO,47.4,36.3,-6.6,·,·,·,·
C[C@H](CO)N1C[C@H](C)[C@@H](CN(C)CC2CC2)Oc2ccc(NC(=O)c3ccncc3)cc2CC1=O,-8.3,-5.1,1.5,·,·,·,·
C[C@H](CO)N1C[C@H](C)[C@H](CN(C)C(=O)NC2CCCCC2)Oc2ccc(NC(=O)Cc3cn(C)c4ccccc34)cc2CC1=O,-2.7,-24.7,2.0,·,·,·,·
C[C@@H]1CCCCO[C@@H](CN(C)Cc2ccc3c(c2)OCO3)[C@H](C)CN([C@@H](C)CO)C(=O)c2cc(NC(=O)Nc3cccc4ccccc34)ccc2O1,?,-71.7,15.4,104.4*,?,12.9,46.8*
C[C@@H]1CN([C@H](C)CO)S(=O)(=O)c2ccc(-c3cccc(F)c3)cc2O[C@H]1CN(C)CC1CC1,21.9,-33.4,5.0,·,·,·,·
CN1C(=O)c2cc(NC(=O)c3ccc(F)cc3)ccc2OC[C@H]2O[C@@H](CC(=O)NCC3CC3)CC[C@@H]21,29.7,-11.3,-3.8,·,·,·,·
Cc1ccc(S(=O)(=O)N(C)C[C@H]2OCCCC[C@H](C)Oc3ccc(NC(=O)Nc4ccccc4)cc3C(=O)N([C@@H](C)CO)C[C@@H]2C)cc1,111.5*,-83.4*,5.9,101.5*,107.1*,-23.6,2.6
Cc1ccc(S(=O)(=O)N(C)C[C@H]2Oc3cc(C#Cc4ccccc4)ccc3S(=O)(=O)N([C@H](C)CO)C[C@@H]2C)cc1,·,-48.6,3.0,·,·,·,·
C[C@@H]1CN([C@H](C)CO)C(=O)c2cc(C#C[C@@H](C)O)cnc2O[C@@H]1CN(C)C(=O)c1ccccc1F,-4.9,·,7.0,·,·,·,·
C[C@@H]1CN([C@@H](C)CO)C(=O)c2cc(/C=C/c3ccccc3)cnc2O[C@@H]1CN(C)Cc1ccccc1F,107.7*,-13.5,4.7,113.9*,79.6,32.0,55.8*
Cc1ccc(S(=O)(=O)N(C)C[C@H]2OCCCC[C@@H](C)Oc3ccc(NC(=O)NC(C)C)cc3C(=O)N([C@H](C)CO)C[C@@H]2C)cc1,-58.2,-34.0,-11.9,·,·,·,·
C[C@@H]1CN([C@@H](C)CO)C(=O)c2cc(NS(=O)(=O)c3ccc(Cl)cc3)ccc2O[C@H]1CN(C)Cc1ccc(C(F)(F)F)cc1,84.7,1.8,23.8,·,·,·,·
C[C@@H](NC(=O)C[C@@H]1C=C[C@@H](NC(=O)C2CC2)[C@@H](CO)O1)c1ccccc1,·,2.5,5.3,·,·,·,·
Cc1ccc(S(=O)(=O)N(C)C[C@H]2OCCCC[C@H](C)Oc3ccc(NS(=O)(=O)c4ccc(Cl)cc4)cc3C(=O)N([C@H](C)CO)C[C@@H]2C)cc1,96.6*,-15.9,9.2,100.2*,118.9*,17.0,10.7
Cn1cnc(S(=O)(=O)N2CCCCN3[C@H](C2)[C@@H](c2ccc(-c4cccc(F)c4)cc2)[C@@H]3CO)c1,103.3*,34.4,-11.6,96.3*,5.2,5.6,?
Cc1ccc(S(=O)(=O)N(C)C[C@H]2Oc3cc(-c4cccc(F)c4)ccc3S(=O)(=O)N([C@H](C)CO)C[C@@H]2C)cc1,126.5*,-67.4,0.5,105.0*,78.6,36.1*,26.7
CCCNC(=O)N1CC2(CN(C(=O)c3cnccn3)C2)c2c([nH]c3cc(OC)ccc23)[C@H]1CO,·,3.8,-3.6,·,·,·,·
C[C@@H]1CN([C@@H](C)CO)C(=O)c2cc(NC(=O)Nc3ccccc3)ccc2O[C@@H]1CN(C)Cc1ccc(C(=O)O)cc1,-19.0,23.6,-2.9,·,·,·,·
COc1cccc(-c2ccc([C@H]3[C@@H](CO)N(C(=O)c4ccccn4)[C@H]3C#N)cc2)c1,?,-50.9,4.9,98.4*,116.9*,-3.5,99.1*
C[C@@H]1CN([C@@H](C)CO)S(=O)(=O)c2ccc(C#Cc3ccccc3)cc2O[C@H]1CN(C)C(=O)CN(C)C,102.3*,-66.9,-0.1,99.7*,59.8,7.3,103.2*
C[C@H]1CCCCO[C@@H](CN(C)C(=O)Nc2ccc(F)cc2)[C@@H](C)CN([C@@H](C)CO)C(=O)c2cc(NC(=O)C3CCCCC3)ccc2O1,72.2,-63.5,-1.9,·,·,·,·
C[C@H](CO)N1C[C@H](C)[C@H](CN(C)S(=O)(=O)c2cn(C)cn2)Oc2ncc(-c3ccc(F)cc3)cc2C1=O,·,12.1,-2.5,·,·,·,·

# Screening results deposited in PubChem by Broad Institute.
